CtBP-E1A blk: CtBP/E1A binding inhibition; activity change, % (test concentration not listed); AlphaScreen GST-E1A/His-CtBP binding, 1536-well; hits give low values; AID 651724; actives 0.49% (n = 340,000); in the data active = activity change below about -65%; inconclusive = mostly about -30% to -63%; note: % is set by controls: 0 for no effect and ±100 for the full control effect
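GST-E1A and His-tagged CtBP (125 nM each as 5X stock) were preincubated with pin-transferred compound for 2 h at 37 °C in the dark, then glutathione donor and nickel acceptor beads were added for 1 h before AlphaScreen reading.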
Six1-Eya2 inh: Six1/Eya2 interaction inhibition | Q15475+O00167 | AlphaScreen GST-Six1/His-Eya2 binding, biochemical; hits give low values | activity change, % (concentration not given with the values) | actives 0.56% (n = 360,000) | AID 651725; in the data active = activity change below about -65%; inconclusive = mostly about -30% to -63%; note: % is set by controls: 0 for no effect and ±100 for the full control effect
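Six1/Eya2 binding was read as AlphaScreen signal after compounds were pinned into GST-Six1 plus His-tagged Eya2 (5X stock 250/500 nM) in pH 8.0 Tris/NaCl/TCEP buffer, beads added, then incubated 1 h, 37 C, dark.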
JMJD2A Tudor: blocks the human JMJD2A Tudor domain. AlphaScreen JMJD2A-Tudor / H3K4me3 peptide binding. Potency, µM (top dose mostly 114 µM), for inactives: top-dose activity change, negative = inhibition, hits mostly inhibitors. actives 4.4% (n = 390,000). AID 504339; note: potency is the fitted concentration of half-maximal effect; % is set by controls: 0 for no effect and ±100 for the full control effect; nearly all actives have a fitted effect of over 50% in size
BAZ2B block: BAZ2B (human) inhibition; Q9UIF8; AlphaScreen BAZ2B-H3K14Ac peptide displacement; Potency, µM (titrated, usually from 114 µM), for inactives: at the highest dose activity change, negative = inhibition, usual class: inhibitors; actives 4.4% (n = 360,000); AID 504333; note: potency is the fitted concentration of half-maximal effect; % is set by controls: 0 for no effect and ±100 for the full control effect; nearly all actives have a fitted effect of over 60% in size
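AlphaScreen displacement of biotin-H3(5-23)K14Ac peptide (50 nM final) from BAZ2B (50 nM final) in PBS pH 7.4, 0.01% Tween-20; complex preformed 30 min RT, then compounds (top 110 uM) 30 min RT, beads 20 min dark.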
TDP1 inh: inhibitors of human tyrosyl-DNA phosphodiesterase TDP1 | AID 485290 | Potency, µM (highest dose often 130 µM), for inactives: top-dose activity change, negative = inhibition, usual class: inhibitors | actives 0.28% (n = 350,000) | recombinant TDP1, AlphaScreen DNA substrate cleavage; note: potency is the fitted concentration of half-maximal effect; % is set by controls: 0 for no effect and ±100 for the full control effect; nearly all actives have a fitted effect of over 40% in size
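Enzyme-compound mixtures sat 15 min at room temperature, followed by a 5 min reaction with 15 nM final substrate and 10 min with AlphaScreen beads. Recombinant human Tdp1 was used at 1 nM final.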
HP1b chromo inh: inhibitors of HP1-beta chromodomain binding to methylated histone tails; P83916; AlphaScreen HP1-beta / biotin-H3K9me3 peptide binding; Potency, µM (doses to about 114 µM), without a hit: top-dose activity change, negative = inhibition, most hits filed as inhibitors; actives 0.56% (n = 390,000); note: potency is the fitted concentration of half-maximal effect; nearly all actives have a fitted effect of over 70% in size
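AlphaScreen: HP1-beta (50 nM) preformed 30 min with biotin-H3(1-18)K9me3 peptide (50 nM) in PBS pH 7.4, 0.01% Tween-20. Compound added for 30 min at RT, then streptavidin donor/nickel chelate acceptor beads (10 ug/mL) for 30 min.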
Active calls of the source: *; ? = inconclusive; nt = no result shown; [ ] = remark or other dose. An excerpt weighted towards active compounds, which were near 5.3% of everything screened. Unless noted, calls come from the whole dose curve; as a rule, active = well fitted inhibition curve with a large enough effect; inconclusive = small, poorly fitted or top-dose-only effect; inactive = no such curve, though single readings can be large or run the other way.

SMILES | CtBP-E1A blk | Six1-Eya2 inh | JMJD2A Tudor | BAZ2B block | TDP1 inh | HP1b chromo inh
C=CCn1c(SCC(=O)NC2CCCCC2)nnc1-c1ccccn1 | 2.3 | -3.5 | -8.1% | 79.4µM* | -5.6% | 31.7%
Cc1c(O)c(CN2CCCC2)cc2c1oc(=O)c1ccccc12 | -13.2 | -3.3 | ? | 7.4% | 2.1% | 11.7%
Fc1ccc2c(c1)C(c1ccc(N3CCOCC3)cc1)=NNC(c1cccs1)=N2 | -22.6 | -23.0 | 25.1µM* | 35.5µM* | 7.9% | -36.9%
Cc1nn(-c2ccc(N3CCCC3)nn2)c(C)c1CCC(=O)NCc1ccc(F)cc1 | nt | nt | -8.3% | 79.4µM* | 4.5% | 75.4%
CCn1c(C)c(CS(=O)(=O)c2ccccc2)[nH]c1=O | -7.8 | 3.9 | 22.4µM* | -8.6% | 3.5% | 10µM*
O=[N+]([O-])c1ccc(N2CCCCC2)cc1SCCO | 5.0 | -7.4 | -21.3% | -12.0% | 2.3% | 34.2%
COc1ccc(N2C3=C(CC4=C2CCCC4=O)C(=O)CCC3)cc1 | -5.1 | -25.5 | 56.2µM* | -28.1% | 7.7% | -52.4%
Cc1ccc(Cl)cc1NS(=O)(=O)c1ccc2c(c1)NC(=O)CCS2 | nt | nt | -17.2% | 3.5%[57.1 µM] | 5.3% | 31.0%
Cc1ccc(-n2c(SCC(=O)N3CCC(C)CC3)nc3c([nH]c4ccccc43)c2=O)cc1 | nt | nt | -10.0% | -0.7% | 8.8% | 19.6%[57 µM]
CC1CN(Cc2cnc(Cl)s2)CC(C)O1 (stereo not drawn) | -3.0 | 7.1 | -11.0% | -18.3% | 7.7% | 44.6%
c1ccc(-c2cc(-c3ccc(N4CCOCC4)cc3)nc3ccccc23)cc1 | 21.5 | 23.0 | 57.0% | 27.2% | nt | 141.1%
C#CCCCO/N=C1/C[C@@H](O)[C@@H](O)[C@@H]2[C@@H]3C(=O)N(CC)C(=O)[C@H]3CC[C@@H]12 | nt | nt | nt | nt | 6.9%[21 µM] | nt
COc1ccc(C)cc1S(=O)(=O)n1c([N+](=O)[O-])cnc1C | 7.2 | 2.4 | -13.7% | -37.8% | nt | 31.2%
OC(CNCc1ccccn1)c1ccccc1 (stereo not drawn) | -14.3 | ? | -7.4%[57.1 µM] | 22.4µM* | -4.2% | 60.0%
O=C1CN(C(=O)c2ccccc2C(F)(F)F)C(c2ccccc2)c2cc(F)ccc2N1 (stereo not drawn) | nt | nt | -14.7% | -1.3% | 2.9% | 7.1%
N=C1/C(=C\c2ccc(OC(=O)c3ccccc3)cc2)C(=O)N=C2SC(N3CCOCC3)=NN12 | -24.8 | -10.5 | ? | ? | nt | -7.5%
O=C(Nc1ccccc1OCc1cc(=O)n2ccccc2n1)c1ccccc1F | nt | nt | 8.1% | 10.7% | -2.7% | 32.4%[57 µM]
COc1ccc(Br)cc1CN1CCN(S(=O)(=O)Cc2ccccc2)CC1 | -4.0 | 5.2 | 8.91µM* | -21.1% | 5.3% | ?
COc1cc(/C=C2/C(=N)N3N=C(CC(=O)N4CCOCC4)SC3=NC2=O)ccc1OCc1ccc(F)cc1 | -16.7 | -1.2 | 4.47µM* | -23.1% | 6.1% | 9.9%
N#C/C(=C\c1ccc(N2CCOCC2)o1)c1nc2ccccc2[nH]1 | ? | -28.3 | -2.7%[11.4 µM] | 16.1%[57.1 µM] | 12.1% | 6.4%
COc1ccc(-c2noc(CCC(=O)O)n2)cc1 | 4.7 | 4.9 | -9.9% | -4.9% | 2.6% | 14.0%
CCCCN(C)CC(O)Cn1cc(/C=C/C(=O)c2ccc(OC)c(OC)c2)c2ccccc21 (stereo not drawn) | nt | nt | ? | ? | 7.6% | 19.3%
Cc1nc2scc(C)n2c(=O)c1S(=O)(=O)NC(C)c1ccccc1 (stereo not drawn) | -0.8 | 5.2 | 25.1µM* | -0.1% | 0.2% | 13.7%
NC1CCN(c2nc3c(cc2F)c(=O)c(C(=O)O)cn3-c2ccc(F)cc2F)C1 (stereo not drawn) | -0.5 | -4.2 | 50.1µM* | nt | nt | 77.7%
CC1CCCCN1C(=O)CSc1nc2ccccc2nc1Cc1ccc(Cl)cc1 (stereo not drawn) | nt | nt | -5.8% | 3.7% | 2.7% | 30.0%[57 µM]
SMILES | CtBP-E1A blk | Six1-Eya2 inh | JMJD2A Tudor | BAZ2B block | TDP1 inh | HP1b chromo inh
CCCCn1c(N)c(N(CCOC)C(=O)c2cc(-c3ccco3)nc3ccccc23)c(=O)[nH]c1=O | -0.6 | -4.9 | 39.8µM* | 50.1µM* | nt | -37.8%
Cc1ccc(CN(C(=O)COc2ccc(Cl)c(C)c2)c2ccccn2)o1 | nt | nt | -3.3% | -1.0% | -1.6% | 24.9%
CCOc1ccc(NC(=O)Cn2c(=O)oc3cc(S(=O)(=O)N4CCC(C)CC4)ccc32)cc1 | nt | nt | -17.2% | -6.6% | 1.3% | 17.0%
O=[S+]([O-])([O-])c1ccc2c(c1)cc([S+](=O)([O-])[O-])c1nn(-c3ccc(/C=C/c4ccc(-n5nc6c([S+](=O)([O-])[O-])cc7cc([S+](=O)([O-])[O-])ccc7c6n5)cc4[S+](=O)([O-])[O-])c([S+](=O)([O-])[O-])c3)nc12 | nt | nt | 56.2µM* | nt | ? | -22.5%
Cc1ccc(Nc2ncnc3ccccc23)cc1 | -13.9 | 6.8 | -6.4% | 1.3% | 3.0% | 24.2%
COc1ccccc1NC(=O)COC(=O)c1ccc(S(=O)(=O)NCc2ccco2)cc1 | -5.1 | -13.3 | -14.5% | ? | 2.5% | 11.0%
FC(F)(F)c1ccccc1CN1CCC(Cc2ccccc2)CC1 | 16.6 | 17.6 | 12.6µM* | 0.9% | nt | ?
Cc1nc(N/N=C/c2cccc(F)c2)cc(N2CCOCC2)n1 | -11.4 | -10.5 | -17.9% | 1.9% | nt | 24.3%
O=C(Nc1nc(-c2ccc(S(=O)(=O)N3CCCC3)cc2)cs1)c1ccco1 | -85.2* | -68.7* | -4.7% | -5.8% | 8.0% | 43.3%
CS(=O)(=O)c1ccccc1-c1nnc(NC(=O)Cc2ccccc2)o1 | -7.8 | ? | 79.4µM* | 25.1µM* | 4.0% | 7.8%
O=C(N/N=C/C(Cl)=C/c1ccc([N+](=O)[O-])cc1)C(=O)Nc1ccccc1C(=O)O | -91.6* | -25.3 | ? | ? | ? | -21.3%
CCOC(=O)c1nc(Nc2ccc(OC)cc2)c2ccccc2n1 | ? | -26.3 | -11.4% | 4.0% | nt | 39.0%
COc1ccc(Cn2ccnc2)cc1Br | -1.3 | -6.3 | ? | 50.1µM* | -5.1% | 5.5%
COc1ccc(-c2nnn(CC(=O)N3CCN(c4ccc(F)cc4)CC3)n2)cc1 | 4.7 | 4.2 | -2.2%[11.4 µM] | -20.9% | 0.6% | 6.7%
c1ccc(Nc2scc(-c3ccccc3)[n+]2Cc2ccco2)cc1 | nt | -23.2 | ? | nt | 8.0% | ?
OCCNCc1ccc(-c2ccccc2)cc1 | -23.5 | 11.0 | -26.7% | 6.7% | -1.8% | 24.3%
